TexasRed fluor: Total Fluorescence Counterscreen for Inhibitors of the Interaction of Thyroid Hormone Receptor and Steroid Receptor Coregulator 2; TRb/SRC2 Texas Red total fluorescence interference; Potency, µM (top dose mostly 106 µM), for the others: top-dose fluorescence change, negative = quenching; 280,000 compounds, 0.29% hits; active = well fitted curve in either direction with a large enough effect; inconclusive = small, poorly fitted or top-dose-only effect
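Human TRβ ligand-binding domain (0.6 uM) and Texas Red SRC2 peptide (20 nM) in Tris buffer with 1 uM T3 and 5% DMSO were incubated with pinned compound for 5 hr at ambient temperature. Total fluorescence was computed as S + 2P (555/632 nm).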
Tau fibril FP: qHTS for Inhibitors of Tau Fibril Formation, Fluorescence Polarization; Microtubule-associated protein tau (Homo sapiens), P10636; K18 P301L tau heparin fibrillization, Alexa594 FP, 6 h; Potency, µM (titrated, usually from 57.7 µM), for the others: at the top dose activity, negative = inhibition, hits mostly inhibitors; 280,000 compounds, 0.39% hits; AID 1468, 2008; also: nearly all actives have a fitted effect of over 55% in size
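K18 P301L tau (15 uM unlabeled/0.24 uM Alexa 594-labeled, final) + compound + heparin 20 uM final; 100 mM NaOAc pH 7; 6 hr 37 C; ThT 30 uM final added, 1 hr RT; FP ex 555/em 632 nm.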
TRb SRC2 PPI: qHTS for Inhibitors of the Interaction of Thyroid Hormone Receptor and Steroid Receptor Coregulator 2 | Potency, µM (doses to about 106 µM), for the others: at the highest dose activity change, negative = inhibition, most hits filed as inhibitors | TRbeta-SRC2 peptide binding, fluorescence polarization; receptor liganded with 1 µM T3 | 280,000 compounds, 0.065% hits | Thyroid hormone receptor beta (Homo sapiens), P10828;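 also: plate controls were bound peptide for no effect and peptide without receptor for full effect; nearly all actives have a fitted effect of over 50% in size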
Target sequence (P10828 whole entry, looked up): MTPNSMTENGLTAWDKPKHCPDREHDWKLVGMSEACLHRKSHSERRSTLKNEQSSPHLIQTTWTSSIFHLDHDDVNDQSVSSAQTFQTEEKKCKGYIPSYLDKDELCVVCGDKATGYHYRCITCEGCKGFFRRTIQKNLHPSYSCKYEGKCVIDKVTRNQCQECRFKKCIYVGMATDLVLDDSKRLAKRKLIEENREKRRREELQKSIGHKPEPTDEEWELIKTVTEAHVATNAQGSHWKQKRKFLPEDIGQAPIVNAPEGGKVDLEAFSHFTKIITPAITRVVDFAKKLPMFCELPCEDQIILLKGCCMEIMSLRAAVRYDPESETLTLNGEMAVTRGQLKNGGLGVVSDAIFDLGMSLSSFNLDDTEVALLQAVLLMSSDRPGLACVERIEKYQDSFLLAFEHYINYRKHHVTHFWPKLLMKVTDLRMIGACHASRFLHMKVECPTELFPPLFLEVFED
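Compounds were added to 0.6 uM TRb ligand-binding domain and 20 nM Texas Red-labeled SRC2 peptide in Tris buffer containing 1 uM T3, incubated 5 hr at ambient temperature, then read by fluorescence polarization.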
Tau ThT inhib: qHTS for Inhibitors of Tau Fibril Formation, Thioflavin T Binding | Microtubule-associated protein tau (Homo sapiens), P10636 | 270,000 compounds, 2.1% hits | recombinant tau K18 P301L, heparin-induced fibrillization, ThT fluorescence | Potency, µM (titrated, usually from 57.4 µM), inactives show top-dose activity, negative = inhibition, actives largely listed as inhibitors; also: nearly all actives have a fitted effect of over 55% in size
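K18 P301L tau (15 uM + 0.24 uM Alexa 594-tagged), heparin 20 uM, NaOAc pH 7, 6 h 37 C; ThT 30 uM, 1 h RT, ex 450/em 510 nm.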
Tau fluor cs: Counterscreen qHTS for Inhibitors of Tau Fibril Formation, Fluorescence Polarization | tau K18 P301L Alexa594 fluorescence, heparin fibrillization | Potency, µM (highest dose often 57.7 µM), for the others: top-dose activity change, negative = decrease | 280,000 compounds, 0.93% hits; also: nearly all actives have a fitted effect of over 55% in size
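Human tau K18 P301L (15 uM unlabeled, 0.24 uM Alexa 594-labeled) in 100 mM sodium acetate pH 7 with 20 uM heparin, 6 hr at 37 C. ThT 30 uM added, 1 hr ambient; Alexa 594 FP and total fluorescence read at 555/632 nm.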
Starred values were filed as active, the others as inactive; ? = inconclusive; · = not tested or not shown; [ ] = remark or other dose. Only some compounds are listed: those with a hit (about 3% of all), similar ones and a draw of the others. Unless noted, calls follow the shape of the dose curve; as a rule, active = well fitted curve in the direction sought with a large enough effect; inconclusive = small, poorly fitted or top-dose-only effect, or another doubt; inactive = no such curve, though single readings can be large; an effect the other way counts as inactive or inconclusive. Unless noted, % is scaled to controls: 0 for no effect and ±100 for the full control effect; potency is read from the fitted curve at half-maximal effect.

SMILES | TexasRed fluor | Tau fibril FP | TRb SRC2 PPI | Tau ThT inhib | Tau fluor cs
O=[N+]([O-])c1cc(/C=N/N/C(=N/c2ccccn2)c2ccccn2)ccc1O | -0.9% | -10.7% | 0.0% | ? | -12.9%
CCOC(=O)C1=C(C)OC2(O)c3ccccc3C(=O)C12O (configuration not stated) | -1.2% | 1.41µM* | -28.8% | 2µM* | -16.0%
CCCCc1ccc(-n2nc3cc(C)c(NC(=O)Cc4ccccc4)cc3n2)cc1 | -76.8%[53 µM] | ? | -25.3%[53 µM] | 31.6µM* | 39.8µM*[quencher]
O=[N+]([O-])c1ccc(-c2csc(N/N=C/c3cccnc3)n2)cc1 | -4.0% | 4.0% | 4.4% | 2.24µM* | ?
CC(=O)c1ccc(NC2=C(N3CCOCC3)C(=O)c3ccccc3C2=O)cc1 | 0.8% | -9.0% | -0.1% | ? | ?
CCCC(C)C(=O)Nc1nc(C)c(-c2csc(Nc3cc(Cl)ccc3C)n2)s1 (configuration not stated) | 2.8% | 7.4% | -4.4% | ? | ?
O=C(COc1ccc(F)cc1)Nc1ccc(Cl)c(-c2nc3ccccc3[nH]2)c1 | 7.6% | 28.2µM* | 4.9% | -2.0% | ?
Cc1ccccc1N1C(S)=C(C#N)C(=O)NC1c1cccs1 (configuration not stated) | -1.8% | ? | -14.2% | ? | -21.2%
NC(=O)NC(CC(=O)NCCCc1ccccc1)c1ccc(Cl)cc1 (configuration not stated) | ? | -7.7% | 12.6µM* | -14.1% | -17.3%
CCC(CO)Nc1ccc(-c2nn(C)c(=O)c3ccccc23)cc1[N+](=O)[O-] (configuration not stated) | -0.7% | 9.6% | -0.8% | 25.1µM* | -20.0%
CC(C)(CNC(=O)c1ccc([N+](=O)[O-])c(Cl)c1)CNC(=O)c1ccc([N+](=O)[O-])c(Cl)c1 | -5.2% | -2.0% | -7.0% | ? | 12.6µM*[quencher]
CCOC(=O)c1ncc2[nH]c3cccc(OC(C)C)c3c2c1C | 0.3% | 3.0% | -0.6% | -10.8% | ?
COc1ccccc1N1CCN(C(=O)CCNS(=O)(=O)c2ccc(Br)s2)CC1 | -4.7% | 9.8% | 4.9% | -5.4% | -10.5%
Cc1ccc2occ(/C=N/NC(N)=S)c(=O)c2c1 | 0.355µM*[quencher] | -8.0% | -12.8% | 0.6% | -4.2%
CCOC(=O)c1c(C)[nH]c(N=Nc2cccc(OC)c2)c1C | -4.4% | 10.8% | -0.6% | 5.01µM* | ?
O=c1cc(-c2c(F)c(F)c(F)c(F)c2F)oc2c(F)c(F)c(F)c(F)c12 | -3.3% | ? | -1.7% | 14.1µM* | ?
COc1ccc(NS(=O)(=O)c2ccc3oc(Nc4ccc5c(c4)OCCO5)nc3c2)cc1 | -4.1% | ? | -2.3% | ? | 12.6µM*[quencher]
CC(=O)C1=C(O)C(=O)N(c2ccc(S(N)(=O)=O)cc2)C1c1cccc([N+](=O)[O-])c1 (configuration not stated) | -4.5% | 3.8% | -0.5% | -13.0% | -6.5%
Cc1cc(N2CCN(C)CC2)nc2ccc(NC(=S)N3CCN(c4ccc(Cl)cc4)CC3)cc12 | -3.0% | 0.1% | -1.5% | ? | ?
Cc1ccc(S(=O)(=O)c2nc(C)oc2N2CCOCC2)cc1 | 1.3% | -2.8%[2.34 µM] | 0.6% | -17.4% | -13.4%
CNc1ccc(C(=O)c2ccccc2C(=O)O)cc1[N+](=O)[O-] | -3.8% | -7.3% | -2.2% | -3.4% | 3.3%
C=CC(C1=CC(=O)C(OC)=CC1=O)c1ccccc1 (configuration not stated) | -3.1% | 20µM* | -6.4% | 15.8µM* | 14.1µM*[quencher]
CCCN1C(=O)/C(=C/c2ccc(N3CCCC3)c(C)c2)NC1=S | 3.1% | ? | 6.4% | ? | 8.91µM*[quencher]
CCOc1cc(CNc2ccc(O)cc2)ccc1OCc1ccc(Cl)cc1Cl | 19.1% | 22.4µM* | 28.2µM* | 12.6µM* | ?
CC(C)(C)OC(=O)N1CC23CC(c4ccc(F)cc4)C(CC2S1(=O)=O)O3 (configuration not stated) | 0.2% | · | 4.7% | · | ·

From PubChem BioAssay
